Shown are actives, neighbours in structure and some others; about 21% of the full set was active somewhere.
RORgamma inh – qHTS for inhibitors of ROR gamma transcriptional activity; Nuclear receptor ROR-gamma (Mus musculus), P51450; Drosophila S2 Gal4-RORgamma UAS-luciferase reporter, 20 h; Potency, µM (highest dose often 53.6 µM), for inactives: at the top dose activity change, negative = inhibition, usual class: inhibitors; actives 5.4% (n = 310,000); further: potency means the concentration at half of the fitted maximal effect; nearly all actives have a fitted effect of over 60% in size
Target sequence (P51450 whole entry, looked up, the tested form may be a part): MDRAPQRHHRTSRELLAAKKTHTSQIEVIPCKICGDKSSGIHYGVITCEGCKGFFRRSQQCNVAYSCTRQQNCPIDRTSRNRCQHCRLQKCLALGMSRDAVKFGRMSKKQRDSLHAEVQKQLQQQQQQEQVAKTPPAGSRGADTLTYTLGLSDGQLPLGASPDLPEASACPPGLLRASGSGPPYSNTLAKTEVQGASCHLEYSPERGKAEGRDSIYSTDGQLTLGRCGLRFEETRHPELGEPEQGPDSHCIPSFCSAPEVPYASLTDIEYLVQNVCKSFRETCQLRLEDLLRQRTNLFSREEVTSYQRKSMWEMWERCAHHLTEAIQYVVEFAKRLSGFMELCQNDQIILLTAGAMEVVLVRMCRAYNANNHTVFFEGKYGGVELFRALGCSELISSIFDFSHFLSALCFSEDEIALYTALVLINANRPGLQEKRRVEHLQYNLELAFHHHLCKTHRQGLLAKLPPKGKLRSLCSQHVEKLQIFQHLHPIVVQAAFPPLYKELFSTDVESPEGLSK
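Drosophila S2 cells stably expressing Gal4-DBD/mouse RORγ fusion under metallothionein promoter plus UAS-luciferase; compound 1 h, then 700 uM CuSO4 induction for 20 h at ambient temperature; inhibition read as reduced luminescence.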
TDP1 cell CPT – qHTS for Inhibitors of human tyrosyl-DNA phosphodiesterase 1 (TDP1): qHTS in cells in presence of CPT; chicken DT40 Tdp1-/-;hTDP1 cells + 20 nM CPT, ATP luminescence, 48 h; Potency, µM (doses to about 46.2 µM), inactives show top-dose activity change, negative = growth inhibition, most hits filed as inhibitors; actives 12% (n = 420,000); further: potency means the concentration at half of the fitted maximal effect; nearly all actives have a fitted effect of over 55% in size
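Chicken DT40 Tdp1-/- cells stably complemented with human TDP1 were seeded at 400 cells/well in medium containing 20 nM camptothecin, exposed to pin-transferred compounds, and grown at 37 °C for at least 48 hr. Viability was read as ATP luminescence.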
ELG1 repair inh – qHTS screen for small molecules that inhibit ELG1-dependent DNA repair in human embryonic kidney (HEK293T) cells expressing luciferase-tagged ELG1; HEK293T ELG1-luciferase reporter, luminescence, 16 h; DNA damage induced by 5-fluorouridine; Potency, µM (titrated, usually from 46.1 µM), for the others: at the top dose activity change, negative = inhibition, most hits filed as inhibitors; actives 2.3% (n = 330,000); AID 504467, 2011; further: potency means the concentration at half of the fitted maximal effect; nearly all actives have a fitted effect of over 55% in size
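5-Fluorouridine DNA damage + compound/DMSO, 2,000 cells/well, 16 h, 37 °C/5% CO2. ONE-Glo, 30 min RT, luminescence. Readout = decrease in reporter signal.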
IL1B secr inh – qHTS for Inhibitors of Inflammasome Signaling: IL-1-beta AlphaLISA Primary Screen; activity change, % at 57.5 µM; THP-1 LPS/ATP IL-1B secretion, AlphaLISA, 16 h; hits give low values; actives 4.7% (n = 360,000); in the data active means activity change below about -50%; inconclusive means mostly about -30% to -49%
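Secreted IL-1B measured by AlphaLISA bead assay after 16 h compound exposure of THP-1 cells; compounds (final up to 57.5 uM) added 1 h before LPS (250 ng/mL) and ATP (1.25 mM) stimulation; lower signal means less secretion.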
Gal4-VP16 FLuc – VP16 counterscreen qHTS for inhibitors of ROR gamma transcriptional activity; Potency, µM (titrated, usually from 53.6 µM), without a hit: at the top dose activity, negative = inhibition, usual class: inhibitors; AID 2546, 2010; actives 3.5% (n = 310,000); Drosophila S2 Gal4-VP16 UAS-luciferase, luminescence, 20 h;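 further: Gal4-VP16 expression switched on by copper sulfate through the metallothionein promoter; potency means the concentration at half of the fitted maximal effect; nearly all actives have a fitted effect of over 50% in size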
DT40 TDP1 no CPT – qHTS for Inhibitors of human tyrosyl-DNA phosphodiesterase 1 (TDP1): qHTS in cells in absence of CPT. DT40 Tdp1-/- hTDP1 cells, no CPT, ATP luminescence, 48 h. Potency, µM (top dose mostly 46.2 µM), for inactives: at the top dose activity change, negative = growth inhibition, usual class: inhibitors. actives 15% (n = 420,000). AID 686978, 2013; further: potency means the concentration at half of the fitted maximal effect; nearly all actives have a fitted effect of over 55% in size
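Camptothecin absent (DMSO only). Human TDP1-complemented DT40 knockout cells, 400 cells/well, 37 °C for minimum 48 hr; ATP measured via CellTiter-Glo, 30 min dark incubation, luminescence.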
Numbers without * were called inactive; [ ] = remark or other dose. Unless noted, the call rests on the fitted dose curve; in most records, active means well fitted curve in the direction sought with a large enough effect; inconclusive means small, poorly fitted or top-dose-only effect, or another doubt; inactive means no such curve, though single readings can be large; an effect the other way counts as inactive or inconclusive. On the % scale 0 is the no-effect control and ±100 the full control effect.

`O=C(NCCC(=O)N(CCc1ccccc1)Cc1ccccc1)c1ccccc1Cl` gave TDP1 cell CPT inconclusive, ELG1 repair inh 7%, IL1B secr inh -19 and DT40 TDP1 no CPT 23µM*.
`CCCc1cc(=O)[nH]c(SCC(=O)N2CC3(C)CC2CC(C)(C)C3)n1` (stereo not given) gave TDP1 cell CPT 2%, ELG1 repair inh 2%, IL1B secr inh 0 and DT40 TDP1 no CPT 15%.
For O=C(Nc1ccncc1)C1CCN(S(=O)(=O)c2cccs2)CC1 the results were RORgamma inh 23%, TDP1 cell CPT -3%, ELG1 repair inh -11%, IL1B secr inh 20, Gal4-VP16 FLuc -4% and DT40 TDP1 no CPT inconclusive.
`COc1cc(CCC(=O)Nc2sccc2C#N)cc(OC)c1OC` gave RORgamma inh inconclusive, TDP1 cell CPT inconclusive, ELG1 repair inh 23µM*, IL1B secr inh 32, Gal4-VP16 FLuc 12% and DT40 TDP1 no CPT inconclusive.
COCc1ccc(C(=O)N2CCOc3ccc(CN4CCN(c5ccc(F)cc5)CC4)cc3C2)o1 was read as TDP1 cell CPT 21µM* and DT40 TDP1 no CPT 21µM*.
`COc1ccccc1-c1csc(C(O)c2ccc(F)c(F)c2)n1` (stereo not given) gave TDP1 cell CPT -26%, IL1B secr inh -9 and DT40 TDP1 no CPT -32%.
For Cc1ccccc1-c1nc(CS(=O)(=O)CC(=O)NCCc2ccccc2)c(C)o1 the results were RORgamma inh 17%, TDP1 cell CPT inconclusive, ELG1 repair inh inconclusive, IL1B secr inh -22, Gal4-VP16 FLuc inconclusive and DT40 TDP1 no CPT -26%.
For O=C1[O][Bi][O]c2ccccc21 the results were RORgamma inh -16%[10 µM], TDP1 cell CPT -21%, Gal4-VP16 FLuc 3% and DT40 TDP1 no CPT 9%.
Screening CCN(CC)S(=O)(=O)c1cccc(C(=O)Nc2ccc3c(c2)OCO3)c1 returned RORgamma inh 20%, TDP1 cell CPT inconclusive, ELG1 repair inh inconclusive, IL1B secr inh -4, Gal4-VP16 FLuc 10% and DT40 TDP1 no CPT inconclusive.
COc1ccc(NC(=O)CCSc2nc(-c3ccc(OC)cc3)cc(C(F)(F)F)n2)cc1 was read as TDP1 cell CPT -25% and DT40 TDP1 no CPT -18%.
CC1=C(C(=O)N2CCCCCC2)CC(CC(=O)NCCN2CCOCC2)C(=O)N1Cc1ccccc1 (stereo not given) was read as TDP1 cell CPT -16%, IL1B secr inh 12 and DT40 TDP1 no CPT -3%.
For Cc1ccc2[nH]c3c(=O)n(CC(=O)N4CCCC(C)C4)ncc3c2c1 (stereo not given) the results were TDP1 cell CPT inconclusive and DT40 TDP1 no CPT 18µM*.
CCN(CC)C(=O)c1cccc(-c2csc(C(O)c3ccccc3)n2)c1 (stereo not given) was read as TDP1 cell CPT inconclusive, IL1B secr inh 11 and DT40 TDP1 no CPT 23µM*.
`OCCOCCNc1ncnc2sc(-c3ccccc3)cc12` gave RORgamma inh 5%, TDP1 cell CPT inconclusive, ELG1 repair inh inconclusive, IL1B secr inh -18, Gal4-VP16 FLuc inconclusive and DT40 TDP1 no CPT inconclusive.
`COc1cc(/C=C(\NC(=O)c2ccccc2)C(=O)NC(C(=O)O)c2ccccc2)cc(OC)c1OC` (stereo not given) gave RORgamma inh -7%, TDP1 cell CPT -3%, ELG1 repair inh -3%, IL1B secr inh 12, Gal4-VP16 FLuc -2% and DT40 TDP1 no CPT 1%.
COc1cc(OC)cc(C(=O)NNC(=O)c2nn(C)c(=O)c3ccccc23)c1 was read as TDP1 cell CPT inconclusive, ELG1 repair inh inconclusive, IL1B secr inh -11 and DT40 TDP1 no CPT inconclusive.
`Cc1ccc(-c2nnc(SCC(=O)N3CCCC3)o2)cc1C` gave RORgamma inh 8%, TDP1 cell CPT -5%, ELG1 repair inh inconclusive, IL1B secr inh -9, Gal4-VP16 FLuc -11% and DT40 TDP1 no CPT -26%.
Screening Brc1cccc(C2Nc3cccc4cccc(c34)N2)c1 returned TDP1 cell CPT inconclusive, ELG1 repair inh 0%, IL1B secr inh 2 and DT40 TDP1 no CPT -19%.
For OCCNc1nc(NCCC2=CCCCC2)nc(N2CCOCC2)n1 the results were RORgamma inh inconclusive, TDP1 cell CPT 21µM*, ELG1 repair inh inconclusive, IL1B secr inh -5, Gal4-VP16 FLuc inconclusive and DT40 TDP1 no CPT 21µM*.
For NS(=O)(=O)c1ccc(N2N=C(c3ccccc3)CC2c2cccc(Br)c2)cc1 (stereo not given) the results were TDP1 cell CPT -20%, ELG1 repair inh inconclusive, IL1B secr inh -57* and DT40 TDP1 no CPT -29%.
For CC(C)(C)n1nnnc1C(c1cc2ccccc2o1)N1CCOCC1 (stereo not given) the results were TDP1 cell CPT -2%, IL1B secr inh -8 and DT40 TDP1 no CPT -22%.
COc1ccc(S(=O)(=O)N2CCOCC2)cc1NC(=O)C1COc2ccccc2O1 (stereo not given) was read as TDP1 cell CPT inconclusive, ELG1 repair inh 10µM*, IL1B secr inh 1 and DT40 TDP1 no CPT inconclusive.
Screening CC(C)(C)[C@@H]1COC(=O)[C@@H](Cc2ccc(F)cc2)C/C=C\C[C@H](CC(=O)N(CCO)Cc2ccccc2)C(=O)N1 returned TDP1 cell CPT 23µM*, ELG1 repair inh inconclusive, IL1B secr inh -19 and DT40 TDP1 no CPT inconclusive.
For CC1CN(c2ncnc3c2c(-c2ccccc2)cn3-c2ccc(F)cc2)CC(C)O1 (stereo not given) the results were RORgamma inh 12%, TDP1 cell CPT 16µM*, ELG1 repair inh inconclusive, IL1B secr inh inconclusive, Gal4-VP16 FLuc 5% and DT40 TDP1 no CPT 9.2µM*.
For OCC1CCCN(c2nc3cc4c(cc3cc2CNCc2cccc(C(F)(F)F)c2)OCO4)C1 (stereo not given) the results were TDP1 cell CPT -4%[9.04 µM] and DT40 TDP1 no CPT -17%.
`COc1ccc(OC)c(C(=O)c2coc3ccc(O)c(CN(C)C)c23)c1` gave RORgamma inh -10%, TDP1 cell CPT -26%, ELG1 repair inh -23%, IL1B secr inh -1, Gal4-VP16 FLuc -12% and DT40 TDP1 no CPT inconclusive.
For COc1ccc2c(c1)[nH]c1c(=O)n(/N=C/c3ccc(OC)c(CN4CCCC4)c3)cnc12 the results were RORgamma inh 18%, TDP1 cell CPT inconclusive, ELG1 repair inh 0%, IL1B secr inh inconclusive, Gal4-VP16 FLuc -10% and DT40 TDP1 no CPT inconclusive.

Screens (PubChem BioAssay)
